According to ChEMBL document CHEMBL4808148, “HDAC6 screening dataset using tau-based substrate in an enzymatic assay yields selective inhibitors and activators” (2021):
“And” between values parts separate entries of the source, which are not always exact repeats. Equal entries are not always repeated. Hit rate of the full screen: of about 5,600 compounds, about 390 (7%) showed an effect of 50% or more. The sample holds strong results, similar compounds and a random draw of the others, so the mix is not that of the screen.

Experiments:
[1] = molecular target: T1, Protein deacetylase HDAC6 (Homo sapiens) (UniProt Q9UBN7); details: at 10 µM
T1 sequence (whole entry): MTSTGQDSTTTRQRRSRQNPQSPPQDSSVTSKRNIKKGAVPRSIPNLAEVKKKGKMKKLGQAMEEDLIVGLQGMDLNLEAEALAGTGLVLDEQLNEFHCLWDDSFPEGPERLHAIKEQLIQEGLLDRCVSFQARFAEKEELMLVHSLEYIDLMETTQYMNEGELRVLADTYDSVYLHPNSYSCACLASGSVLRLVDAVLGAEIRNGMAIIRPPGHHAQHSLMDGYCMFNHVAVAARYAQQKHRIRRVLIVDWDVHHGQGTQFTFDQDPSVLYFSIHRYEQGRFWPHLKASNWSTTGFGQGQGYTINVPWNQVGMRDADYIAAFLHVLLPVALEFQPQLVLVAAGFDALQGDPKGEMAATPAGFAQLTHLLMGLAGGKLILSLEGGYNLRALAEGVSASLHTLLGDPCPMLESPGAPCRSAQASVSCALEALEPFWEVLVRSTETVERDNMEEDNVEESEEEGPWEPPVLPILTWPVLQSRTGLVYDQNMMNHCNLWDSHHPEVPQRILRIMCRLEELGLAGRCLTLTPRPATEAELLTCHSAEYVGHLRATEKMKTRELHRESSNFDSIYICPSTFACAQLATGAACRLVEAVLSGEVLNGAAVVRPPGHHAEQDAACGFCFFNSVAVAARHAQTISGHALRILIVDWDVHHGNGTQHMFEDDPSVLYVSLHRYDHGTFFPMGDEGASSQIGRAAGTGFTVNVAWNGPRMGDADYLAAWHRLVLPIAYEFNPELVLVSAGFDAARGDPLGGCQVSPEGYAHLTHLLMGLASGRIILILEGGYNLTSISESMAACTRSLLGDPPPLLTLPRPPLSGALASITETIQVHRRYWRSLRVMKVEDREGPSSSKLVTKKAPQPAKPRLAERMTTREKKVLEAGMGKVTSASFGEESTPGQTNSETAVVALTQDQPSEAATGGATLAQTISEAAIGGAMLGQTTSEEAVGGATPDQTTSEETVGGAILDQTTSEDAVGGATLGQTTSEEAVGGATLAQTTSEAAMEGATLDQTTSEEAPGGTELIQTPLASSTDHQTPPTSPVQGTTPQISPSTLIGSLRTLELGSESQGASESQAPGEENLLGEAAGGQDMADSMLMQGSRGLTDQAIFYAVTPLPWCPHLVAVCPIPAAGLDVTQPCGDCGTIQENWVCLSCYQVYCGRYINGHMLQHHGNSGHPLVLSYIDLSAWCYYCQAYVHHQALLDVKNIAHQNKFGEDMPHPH

[2] = molecular target: Protein deacetylase HDAC6 (Homo sapiens) (UniProt Q9UBN7); details: at 10 µM; remark: listed apart in the source

Row | Compound | inhibition [1] | inhibition [2]
1 | O=C1CNC(=O)CN1 | 16.6% | 
2 | O=c1oc2cc(O)ccc2s1 | 15.3% | 
3 | Cc1cc(C)c(N(Cc2ccccc2)S(=O)(=O)c2ccc(OCCNC(=O)c3cc4ccccc4o3)cc2)c(C(=O)NO)c1 | 71.8% | 
4 | CCSc1ccc2c(c1)N(CCCN1CCN(C)CC1)c1ccccc1S2 | 70.4% | 
5 | NKP-1339, CHEMBL5308480 |  | 34.9%
6 | c1ccc(-c2nc(CN3CCN(c4ncccn4)CC3)c[nH]2)cc1 | -4.48% | 
7 | NC(=O)C1=CN([C@@H]2O[C@H](COP(=O)(O)OP(=O)(O)OC[C@H]3O[C@@H](n4cnc5c(N)ncnc54)[C@H](OP(=O)(O)O)[C@@H]3O)[C@@H](O)[C@H]2O)C=CC1 | 28.1% | 
8 | COc1cccc(-c2cc(=O)c3ccccc3o2)c1N | 97.4% | 
9 | CN[C@@H]1CCc2[nH]c3ccc(C(N)=O)cc3c2C1 | 9.03% | 
10 | CCCC1C(=O)N2C(N(C)C)=Nc3ccc(C)cc3N2C1=O (stereo unspecified) | 67.9% | 
11 | CC(=O)Nc1ccc(S(=O)(=O)Nc2ccc([N+](=O)[O-])cc2)cc1 | 17.7% | 
12 | COc1cc(C(C)=O)ccc1O | 8.46% | 
13 | COC(=O)c1ccccc1O | 25.3% | 
14 | CC1(C)S[C@@H]2[C@H](/N=C/N3CCCCCC3)C(=O)N2[C@H]1C(=O)O | 7.48% | 
15 | CC(C)C(=O)OC[C@@]1(N=[N+]=[N-])O[C@@H](n2ccc(N)nc2=O)[C@H](OC(=O)C(C)C)[C@@H]1OC(=O)C(C)C | 10.6% | 
16 | NCCCCCC(O)(P(=O)(O)O)P(=O)(O)O | 0.9% | 
17 | CC1(C)N=C(N)N=C(N)N1OCCCOc1cc(Cl)c(Cl)cc1Cl | 12% | 
18 | Nc1nc(NCCc2ccc(O)cc2)nc2nc(-c3ccco3)nn12 | 67.5% | 
19 | CC(=O)c1c(C)c2cnc(Nc3ccc(N4CCNCC4)cn3)nc2n(C2CCCC2)c1=O | 3.93% | 
20 | hemin, CHEMBL5308479 |  | 56.4%
21 | O=C(Nc1ccccc1)Nc1ccc(-c2ccc(C(=O)[C@@H]3CCC[C@H]3C(=O)O)cc2)cc1 | 4.7% and 12.5% | 
22 | CCOc1ccc(-n2c(C(C)N(Cc3cccnc3)C(=O)Cc3ccc(OC(F)(F)F)cc3)nc3ncccc3c2=O)cc1 (racemic) | 6.86% | 
23 | CC(C)(C)C1CCc2c(sc(NC(=O)c3ccco3)c2C(=O)O)C1 (stereo unspecified) | 102% | 
24 | CC(CNS(=O)(=O)C(C)C)c1ccc(-c2ccc(C#N)cc2)cc1 (stereo unspecified) | 23.9% | 
25 | COc1cc(Br)c(Nc2nc(-c3c(C)nc4ncccn34)cs2)c(Br)c1 | -6.53% | 
26 | CCCCC1=NC2(CCCC2)C(=O)N1Cc1ccc(-c2ccccc2-c2nnn[nH]2)cc1 | -8.81% | 

Row | Compound | inhibition [1] | inhibition [2]
27 | Mangafodipir (trisodium), CHEMBL5308448 |  | 18%
28 | COc1ccc(Nc2nccc(NCCO)n2)cc1 | 37.2% | 
29 | Cc1ccc(C(=O)Cn2c3c(sc2=N)CCCC3)cc1 | 102% | 
30 | Cc1c[nH]c(=O)n(CCCN2CCN(c3ccccc3OCC(F)(F)F)CC2)c1=O | 19.2% | 
31 | CCCCCCC[N+](CC)(CC)CCCCc1ccc(Cl)cc1 | 11% | 
32 | Oc1ccnc2cc(Cl)ccc12 | 28.9% | 
33 | CCc1cccc(CC)c1NC(=O)N1Cc2[nH]nc(NC(=O)c3ccc(N4CCN(C)CC4)cc3)c2C1 | 7.27% | 
34 | COc1ccc(Cc2nc(O)c3c(C)nc([C@@H](CCCc4ccccc4)[C@@H](C)O)n3n2)cc1OC | -9.71% | 
35 | O=C1NC(=O)c2cc(Nc3ccc(F)cc3)c(Nc3ccc(F)cc3)cc21 | 41.3% | 
36 | Sodium stibogluconate, CHEMBL2079699 |  | 0.83%
37 | Cc1ccccc1/N=N/c1ccc(/N=N/c2c(O)ccc3ccccc23)c(C)c1 | 12% | 
38 | CC(C)C(=O)c1ccc(O)c(O)c1 | -4.84% | 
39 | Nc1ncnc2c1ncn2[C@H]1CC[C@@H](CO)O1 | 46% | 
40 | O=C(c1cccc(Br)c1)N1CCC(N2CCCC2)CC1 | 1.11% | 
41 | O=C(NCC1(N2CCN(c3ccccc3)CC2)CCOCC1)c1cccnc1Sc1ccccc1 | 8.43% | 
42 | Cn1cc(C(=O)OCC2CCN(CCNS(C)(=O)=O)CC2)c2ccccc21 | -8.82% | 
43 | Cc1cc(O)c2c(=O)c3c(O)cc(O)c4c5c(O)cc(O)c6c(=O)c7c(O)cc(C)c8c1c2c(c34)c(c78)c65 | 85% | 
44 | CN(C)CCC(O)(c1ccccc1)c1ccccc1Cl (stereo unspecified) | 36.5% | 
45 | CC(C)(C)c1cc(NC(=O)Nc2ccc(-c3cn4c(n3)sc3cc(OCCN5CCOCC5)ccc34)cc2)no1 | 1.57% | 
46 | Cc1coc2c1C(=O)C(=O)c1c-2ccc2c1CCCC2(C)C | 42% | 
47 | O=C(CCCCCCC(=O)Nc1cccnc1)NO | 100% | 
48 | FC(F)c1nc2ccccc2n1-c1nc(N2CCOCC2)nc(N2CCOCC2)n1 | 29.1% | 
49 | Cc1ccc(F)cc1C(=O)Nc1ccc(C(=O)N2Cc3cccn3Cc3ccccc32)c(Cl)c1 | -1.78% | 
50 | C[C@H](NC[C@H](O)CP(=O)(O)Cc1ccccc1)c1ccc(Cl)c(Cl)c1 | -2.08% | 
51 | COc1cc(C(=O)NC2CCN(C)CC2)c(F)cc1Nc1ncc2c(n1)N(C1CCCC1)CC(F)(F)C(=O)N2C | 2.87% | 
